# PubChem BioAssay (Tox21)
# Inconclusive results are not listed. Entries that show only a call come without a potency. Values without a mark were called inactive. Activity calls are given as the source filed them. Unless noted, calls follow the shape of the dose curve; as a rule, active = well fitted curve in the direction sought with a large enough effect in the repeat runs; inconclusive = weak or mixed curves; inactive = no such curve, though single readings can be large; an effect the other way counts as inactive or inconclusive.
# Assays:
# [1] = qHTS assay to identify small molecule agonists of the peroxisome proliferator-activated receptor delta (PPARd) signaling pathway - cell viability counter screen (AID 743211); also: nearly all actives have a fitted effect of over 55% in size
# Method in brief: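 In the same wells used for beta-lactamase reporter measurement, cytotoxicity is scored by CellTiter-Glo. HEK293H PPARd-bla cells receive compound for 17 h at 37C following a 5 h settling period.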
# [2] = target: Peroxisome proliferator-activated receptor delta (Homo sapiens) (UniProt Q03181); experiment: qHTS assay to identify small molecule agonists of the peroxisome proliferator-activated receptor delta (PPARd) signaling pathway (AID 743212; calls by dose curve)
# Chain of Peroxisome proliferator-activated receptor delta (Homo sapiens) (Q03181 whole entry, looked up): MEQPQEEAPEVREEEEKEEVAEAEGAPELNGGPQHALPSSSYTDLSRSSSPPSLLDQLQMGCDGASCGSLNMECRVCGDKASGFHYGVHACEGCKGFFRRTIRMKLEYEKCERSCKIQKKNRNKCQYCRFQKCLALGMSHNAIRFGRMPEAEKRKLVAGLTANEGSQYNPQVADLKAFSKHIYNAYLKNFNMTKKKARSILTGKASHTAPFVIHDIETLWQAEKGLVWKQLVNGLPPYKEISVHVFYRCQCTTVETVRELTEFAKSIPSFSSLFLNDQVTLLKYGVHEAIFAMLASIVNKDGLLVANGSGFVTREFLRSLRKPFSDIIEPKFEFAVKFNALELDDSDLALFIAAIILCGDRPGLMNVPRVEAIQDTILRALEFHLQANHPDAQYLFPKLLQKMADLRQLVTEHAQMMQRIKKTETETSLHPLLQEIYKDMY
# Method in brief: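 Tox21 library screened in GeneBLAzer PPARd UAS-bla HEK293H cells. After compound treatment at 37 C, a FRET-based beta-lactamase substrate was applied for 2 h and fluorescence recorded.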
# [3] = qHTS assay to identify small molecule antagonists of the peroxisome proliferator-activated receptor delta (PPARd) signaling pathway - cell viability counter screen (AID 743213); also: nearly all actives have a fitted effect of over 50% in size; also: potency is read from the fitted curve at half-maximal effect
# Method in brief: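 HEK293H PPARd UAS-bla cells, 5 h pre-incubation, compound + L165041 300 nM final, 17 h 37 C; B/G FRET substrate 2 h RT; then CellTiter-Glo 30 min RT, luminescence.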
# [4] = target: Peroxisome proliferator-activated receptor delta (Homo sapiens) (UniProt Q03181); experiment: qHTS assay to identify small molecule antagonists of the peroxisome proliferator-activated receptor delta (PPARd) signaling pathway (AID 743215; active = well fitted inhibition curve with a large enough effect in the signal ratio in the repeat runs, not every such curve was filed as active; the % refers to the signal ratio;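 also: cells stimulated with agonist L165041 at 300 nM final during compound exposure; series mostly up to about 62 µM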)
# Method in brief: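 HEK293H GeneBLAzer PPARd UAS-bla reporter cells; cpd + L165041 300 nM final, 17 h 37 C; LiveBLAzer B/G FRET substrate 2 h RT; fluorescence intensity read-out. Antagonist mode.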
# [5] = qHTS assay to identify small molecule agonists of the farnesoid-X-receptor (FXR) signaling pathway - cell viability counter screen (AID 743218); also: nearly all actives have a fitted effect of over 45% in size
# Method in brief: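 Luminescence from CellTiter-Glo, read after 30 min at RT, reports viability of GeneBLAzer FXR-UAS-bla HEK 293T cells treated 16 h with compounds in the wells used for the beta-lactamase reporter.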
# [6] = qHTS assay to identify small molecule antagonists of the farnesoid-X-receptor (FXR) signaling pathway - cell viability counter screen (AID 743221; active = well fitted cell-killing curve with a large enough effect in the repeat runs, not every such curve was filed as active; also: nearly all actives have a fitted effect of over 50% in size; also: potency is read from the fitted curve at half-maximal effect)
# Method in brief: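 Here viability was scored by luminescence after CellTiter-Glo addition to wells already read for beta-lactamase. Prior treatment: compound plus CDCA (50 uM final), 16 h, 37 C, HEK 293T FXR-bla cells.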
# [7] = target: Vitamin D3 receptor (Homo sapiens) (UniProt P11473); experiment: qHTS assay to identify small molecule agonists of the vitamin D receptor (VDR) signaling pathway (AID 743222; calls by dose curve)
# Chain of Vitamin D3 receptor (Homo sapiens) (P11473 whole entry, looked up): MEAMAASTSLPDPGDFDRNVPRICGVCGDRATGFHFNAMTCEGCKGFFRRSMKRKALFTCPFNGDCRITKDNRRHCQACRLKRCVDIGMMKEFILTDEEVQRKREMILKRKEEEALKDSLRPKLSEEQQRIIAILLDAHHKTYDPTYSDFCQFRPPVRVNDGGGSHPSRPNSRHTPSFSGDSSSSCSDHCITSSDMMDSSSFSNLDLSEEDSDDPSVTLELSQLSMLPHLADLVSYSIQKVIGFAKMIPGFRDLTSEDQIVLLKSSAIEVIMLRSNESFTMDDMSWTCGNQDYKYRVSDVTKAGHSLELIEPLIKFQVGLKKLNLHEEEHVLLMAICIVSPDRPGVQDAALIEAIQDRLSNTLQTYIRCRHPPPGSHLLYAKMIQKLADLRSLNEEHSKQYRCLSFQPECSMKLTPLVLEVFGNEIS
# Method in brief: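 Beta-lactamase reporter readout (LiveBLAzer B/G FRET, 2 h RT) in VDR-bla cells after 16 h compound treatment at 37C, 5% CO2; cells pre-incubated 4 h before pin transfer of DMSO solutions.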
# [8] = qHTS assay to identify small molecule agonists of the vitamin D receptor (VDR) signaling pathway - cell viability counter screen (AID 743224); also: series mostly up to about 63 µM; nearly all actives have a fitted effect of over 50% in size
# Method in brief: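 Cytotoxicity counter screen: VDR-bla cells, 16 h compound exposure at 37C, 5% CO2; CellTiter-Glo luminescence, 30 min RT, same wells as bla read.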
# [9] = qHTS assay to identify small molecule antagonists of the vitamin D receptor (VDR) signaling pathway - cell viability counter screen (AID 743225); also: nearly all actives have a fitted effect of over 50% in size
# Method in brief: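 Compounds were pinned onto VDR-bla HEK 293T cells together with 1-alpha,25-dihydroxyvitamin D3 at 3 nM final. After 16 h at 37C and 5% CO2 plus the reporter readout, cell viability was measured by CellTiter-Glo luminescence (30 min, room temperature).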
# [10] = qHTS assay to identify small molecule agonists of the NFkB signaling pathway (AID 1159509; active = well fitted curve in the direction sought with a large enough effect in the signal ratio in the repeat runs, not every such curve was filed as active; the % refers to the signal ratio; also: series mostly up to about 61 µM)
# Method in brief: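 Pathway activation was measured in ME-180 cells stably expressing beta-lactamase under NF-kB response element control. Substrate cleavage was read as the 460/530 nm emission shift after 5 hr compound incubation.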
# [11] = qHTS assay to identify small molecule agonists of the NFkB signaling pathway - cell viability counter screen (AID 1159515; calls by dose curve; also: series mostly up to about 61 µM; nearly all actives have a fitted effect of over 55% in size)
# Method in brief: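 ME-180 NFkB-bla cells, 2,000/well; overnight attach; compound 5 hr, 37 C/5% CO2; LiveBLAzer substrate 1.5 hr RT; then CellTiter-Glo in same wells, 30 min RT, luminescence read.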
# [12] = qHTS assay to identify small molecule agonists of the endoplasmic reticulum stress response signaling pathway (AID 1159516; active = well fitted activation curve with a large enough effect in the signal ratio in the repeat runs, not every such curve was filed as active; the % refers to the signal ratio)
# Method in brief: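 HeLa ESRE-bla reporter line; cpd 5 h, 37 C/5% CO2; LiveBLAzer B/G FRET substrate 2 h RT; ex 405, em 460/530 nm.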
# [13] = qHTS assay to identify small molecule agonists of the endoplasmic reticulum stress response signaling pathway - cell viability counter screen (AID 1159517; calls by dose curve)
# Method in brief: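 In parallel with the ESRE reporter read, cytotoxicity was scored by CellTiter-Glo luminescence (30 min, room temperature) on HeLa ESRE-bla cells dosed for 5 hr.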
# [14] = qHTS assay to identify small molecule antagonists of the retinoid-related orphan receptor gamma (ROR-gamma) signaling pathway - cell viability counter screen (AID 1159520); also: nearly all actives have a fitted effect of over 50% in size
# Method in brief: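 Tet-on ROR gamma CHO cells were given compounds for 2 hr, then doxycycline hyclate at 1 uM final, and incubated 16 hr at 37 C. Viability was measured as ATP content by CellTiter-Glo luminescence.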
# [15] = target: Nuclear receptor ROR-gamma (Homo sapiens) (UniProt P51449); experiment: qHTS assay to identify small molecule antagonists of the retinoid-related orphan receptor gamma (ROR-gamma) signaling pathway (AID 1159521)
# Method in brief: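 Test compounds were applied to Tet-on RORγ CHO cells 2 h ahead of doxycycline hyclate (1 uM final). Luciferase reporter activity was quantified by luminescence after 16 h at 37 C and 5% CO2.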
# [16] = qHTS assay to identify small molecule agonists of the AP-1 signaling pathway (AID 1159526; calls by dose curve)
# [17] = qHTS assay to identify small molecule agonists of the AP-1 signaling pathway - cell viability counter screen (AID 1159525; calls by dose curve; also: nearly all actives have a fitted effect of over 55% in size)
# Method in brief: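 Same-well cytotoxicity counter screen of the Tox21 10K library in ME-180 cells. The readout is ATP-dependent luminescence after 5 h compound treatment. Data are normalised to DMSO and tetra n-octyl ammonium bromide controls.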
# [18] = target: Bile acid receptor (Homo sapiens) (UniProt Q96RI1); experiment: qHTS assay to identify small molecule agonists of the farnesoid-X-receptor (FXR) signaling pathway (AID 743220; active = well fitted activation curve with a large enough effect in the signal ratio in the repeat runs, not every such curve was filed as active; the % refers to the signal ratio)
# Chain of Bile acid receptor (Homo sapiens) (Q96RI1 whole entry, looked up): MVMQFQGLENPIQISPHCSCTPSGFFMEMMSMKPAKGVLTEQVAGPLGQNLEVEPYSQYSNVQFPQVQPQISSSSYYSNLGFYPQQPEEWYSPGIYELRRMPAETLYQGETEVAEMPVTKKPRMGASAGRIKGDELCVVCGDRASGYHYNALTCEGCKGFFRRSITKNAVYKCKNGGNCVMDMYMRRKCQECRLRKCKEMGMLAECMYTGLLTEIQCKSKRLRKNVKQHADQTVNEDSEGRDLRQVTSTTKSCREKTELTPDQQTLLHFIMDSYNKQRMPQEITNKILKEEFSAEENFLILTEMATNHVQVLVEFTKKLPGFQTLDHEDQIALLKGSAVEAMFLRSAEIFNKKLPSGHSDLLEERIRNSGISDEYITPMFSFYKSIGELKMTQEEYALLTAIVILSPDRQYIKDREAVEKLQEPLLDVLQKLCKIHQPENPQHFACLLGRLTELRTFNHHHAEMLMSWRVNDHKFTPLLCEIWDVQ
# Method in brief: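 FXR-UAS-bla HEK 293T cells carrying a UAS-driven beta-lactamase reporter were plated for 5 h at 37C/5% CO2, then exposed to DMSO-dissolved Tox21 10K compounds for 16 h at 37C. A LiveBLAzer B/G FRET substrate was loaded for 2 h at room temperature before fluorescence reading.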
# [19] = target: Vitamin D3 receptor (Homo sapiens) (UniProt P11473); experiment: qHTS assay to identify small molecule antagonists of the vitamin D receptor (VDR) signaling pathway (AID 743223; active = well fitted inhibition curve with a large enough effect in the signal ratio in the repeat runs, not every such curve was filed as active; the % refers to the signal ratio)
# Method in brief: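 Inhibition of agonist-driven VDR signalling is scored in VDR-bla cells: 3 nM final 1alpha,25-dihydroxyvitamin D3 plus compound, 16 h at 37C, then beta-lactamase detection by FRET substrate fluorescence after 2 h.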
# [20] = target: Bile acid receptor (Homo sapiens) (UniProt Q96RI1); experiment: qHTS assay to identify small molecule antagonists of the farnesoid-X-receptor (FXR) signaling pathway (AID 743217; active = well fitted inhibition curve with a large enough effect in the signal ratio in the repeat runs, not every such curve was filed as active; the % refers to the signal ratio)
# Method in brief: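 Read-out: beta-lactamase FRET fluorescence (LiveBLAzer B/G substrate, 2 h, room temperature) in GeneBLAzer FXR-UAS-bla HEK 293T cells. Compounds were co-dosed with 50 uM chenodeoxycholic acid (final) and incubated 16 h at 37 °C.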
Structure (SMILES),Potency [1],outcome [2],Potency [3],outcome [4],outcome [5],Potency [6],outcome [7],outcome [8],outcome [9],outcome [10],outcome [11],outcome [12],outcome [13],Potency [14],Potency [15],Potency [16],outcome [17],outcome [18],outcome [19],outcome [20]
C=CCOCC(O)CS(=O)(=O)O (stereo not drawn),inactive,inactive,inactive,inactive,inactive,inactive,inactive,inactive,inactive,inactive,inactive,inactive,inactive,inactive,inactive,inactive,,,,
C1C2OC2C2C1C1CC2C2OC12 (stereo not drawn),,,inactive,,inactive,inactive,inactive,inactive,,inactive,inactive,inactive,inactive,inactive,inactive,inactive,inactive,,,
CN(C)C(=O)C(CCN1CCC(O)(c2ccc(Cl)cc2)CC1)(c1ccccc1)c1ccccc1,,,11.9 µM (active),,,29.8 µM (active),,,inactive,inactive,inactive,inactive,inactive,inactive,inactive,inactive,inactive,inactive,inactive,
C[C@H](O)C(=O)Nc1c(I)c(C(=O)NC(CO)CO)c(I)c(C(=O)NC(CO)CO)c1I,inactive,inactive,inactive,inactive,,inactive,inactive,inactive,inactive,inactive,inactive,inactive,inactive,inactive,inactive,inactive,,,inactive,
C#CC(O)CCCCC (stereo not drawn),,inactive,inactive,,,inactive,,inactive,inactive,inactive,inactive,inactive,inactive,inactive,inactive,inactive,inactive,,,
OC1OC[C@@H](O)[C@H](O)[C@H]1O (stereo partly drawn),inactive,,inactive,,inactive,inactive,,inactive,inactive,inactive,inactive,inactive,inactive,inactive,inactive,inactive,,,,
CCCCCCCCCCCl,,inactive,inactive,inactive,inactive,inactive,inactive,inactive,inactive,inactive,inactive,inactive,inactive,inactive,inactive,inactive,,inactive,inactive,inactive
CC1=CC(=O)CCC1,inactive,inactive,inactive,,inactive,inactive,,inactive,,inactive,inactive,inactive,inactive,inactive,inactive,inactive,,,,
CO,,,inactive,,inactive,inactive,inactive,inactive,,inactive,inactive,inactive,inactive,inactive,inactive,inactive,inactive,,,
